Results filed as inconclusive are left out. Entries that show only a call come without a potency. A number with no mark means an inactive call. Activity calls are given as the source filed them. Calls come from the whole dose curve; as a rule, active = well fitted curve in the direction sought with a large enough effect; inconclusive = small, poorly fitted or top-dose-only effect, or another doubt; inactive = no such curve, though single readings can be large; an effect the other way counts as inactive or inconclusive.
How the values were obtained:
[1] = system: Zika virus NS2B-NS3 protease; experiment: Primary screen GU AMC qHTS for Zika virus inhibitors (AID 1347154); note: nearly all actives have a fitted effect of over 70% in size
Procedure, shortened: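 Unlinked Zika NS2B hydrophilic domain/NS3 protease domain noncovalent complex (25 nM final) in 10 mM Tris-HCl pH 8.0, 0.01% Tween 20, with AMC peptide substrate. Fluorescence (ex 340, em 450 nm) change over 15 min, room temperature; percent inhibition fitted to 4-parameter Hill equation.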

[2] = Counterscreen qHTS for small molecule stabilizers of the endoplasmic reticulum resident proteome: GLuc-NoTag assay (AID 1508627);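 note: SH-SY5Y cells given compound then 100 nM thapsigargin to empty ER calcium; series mostly up to about 76 µM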
Procedure, shortened: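 SH-SY5Y cells stably expressing constitutively secreted GLuc (no SERCaMP tag) were pre-incubated 5 h, treated with compound for 19 h, then 100 nM thapsigargin for 4 h at 37C; medium GLuc read by coelenterazine luminescence.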

N=C(N)SCCN=C(N)N
Potency [1]: inactive
Potency [2]: inactive
